From publication PMC7862700, “An all-to-all approach to the identification of sequence-specific readers for epigenetic DNA modifications on cytosine”

Assays:
Assay in all cases: DAPPL (digital affinity profiling via proximity ligation, sequencing); 10 mM Tris-HCl pH 7.5, 50 mM NaCl, 1 mM DTT, 4% glycerol, room temperature, 30 min; GST-TFs on glutathione beads, 16-mer random dsDNA library, 0.1% formaldehyde crosslink after washing; high values mean tight binding
[1] = molecular target: T1, FLI1 (Homo sapiens, UniProt Q01543 1-452); conditions: protein: recombinant; tags: N-terminal GST; dsDNA, one strand shown
T1 sequence: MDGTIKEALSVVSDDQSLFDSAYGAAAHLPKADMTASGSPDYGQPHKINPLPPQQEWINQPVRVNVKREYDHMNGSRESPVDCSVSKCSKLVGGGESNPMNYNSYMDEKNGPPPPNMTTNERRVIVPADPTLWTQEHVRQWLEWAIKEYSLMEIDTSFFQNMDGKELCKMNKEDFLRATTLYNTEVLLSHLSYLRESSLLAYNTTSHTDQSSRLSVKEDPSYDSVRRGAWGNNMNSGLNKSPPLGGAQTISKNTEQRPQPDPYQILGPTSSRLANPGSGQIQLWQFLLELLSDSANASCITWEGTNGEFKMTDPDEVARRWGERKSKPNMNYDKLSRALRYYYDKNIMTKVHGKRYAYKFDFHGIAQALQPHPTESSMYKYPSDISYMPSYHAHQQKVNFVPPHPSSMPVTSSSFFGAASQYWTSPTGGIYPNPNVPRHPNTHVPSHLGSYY
Method in brief: (§1)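 Pools of DNA-barcoded human transcription factors, expressed in yeast as GST fusions on glutathione beads and combined with a tag-only sample, were incubated with 200 nmole of a 16-mer random double-stranded DNA library. Incubation took 30 min at room temperature in Tris/NaCl/DTT/glycerol buffer and was followed by washing, 0.1% formaldehyde crosslinking, proximity ligation (BsaI/T4 ligase, 1 h, 37 °C), PCR amplification and sequencing on an Illumina NextSeq500. Binding signal is the ratio of a hexamer's read frequency for a factor to its frequency for the tag-only sample.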

[2] = molecular target: T2, ELK1 (Homo sapiens, UniProt P19419 1-428); conditions: protein: recombinant; tags: N-terminal GST; dsDNA, one strand shown
T2 sequence: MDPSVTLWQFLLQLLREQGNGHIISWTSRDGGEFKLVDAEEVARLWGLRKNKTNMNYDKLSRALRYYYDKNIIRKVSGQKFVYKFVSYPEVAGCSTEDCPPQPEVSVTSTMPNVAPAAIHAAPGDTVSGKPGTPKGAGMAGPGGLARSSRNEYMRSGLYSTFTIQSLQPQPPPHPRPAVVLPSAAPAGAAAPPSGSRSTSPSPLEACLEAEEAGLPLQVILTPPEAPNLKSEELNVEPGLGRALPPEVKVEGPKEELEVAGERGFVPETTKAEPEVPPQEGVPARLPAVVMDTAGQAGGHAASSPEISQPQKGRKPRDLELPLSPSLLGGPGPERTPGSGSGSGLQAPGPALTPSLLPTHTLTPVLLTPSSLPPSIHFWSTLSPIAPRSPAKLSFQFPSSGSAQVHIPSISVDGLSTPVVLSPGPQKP
Method in brief: as §1

[3] = molecular target: T3, GABPA (Homo sapiens, UniProt Q06546 1-454); conditions: protein: recombinant; tags: N-terminal GST; dsDNA, one strand shown
T3 sequence: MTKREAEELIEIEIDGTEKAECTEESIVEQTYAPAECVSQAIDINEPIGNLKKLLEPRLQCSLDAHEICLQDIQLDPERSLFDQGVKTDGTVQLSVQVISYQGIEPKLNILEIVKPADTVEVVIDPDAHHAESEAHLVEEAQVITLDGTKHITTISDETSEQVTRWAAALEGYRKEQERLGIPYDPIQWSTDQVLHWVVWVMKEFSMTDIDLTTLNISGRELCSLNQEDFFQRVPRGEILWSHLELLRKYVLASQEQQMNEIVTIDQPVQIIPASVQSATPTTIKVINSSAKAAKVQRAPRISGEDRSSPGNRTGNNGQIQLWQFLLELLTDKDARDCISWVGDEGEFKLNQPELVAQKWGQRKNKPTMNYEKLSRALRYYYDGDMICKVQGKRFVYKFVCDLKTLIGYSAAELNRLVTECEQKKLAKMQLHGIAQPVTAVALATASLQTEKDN
Method in brief: as §1

[4] = molecular target: T4, ERG (Homo sapiens, UniProt P11308 1-479); conditions: protein: recombinant; tags: N-terminal GST; dsDNA, one strand shown
T4 sequence: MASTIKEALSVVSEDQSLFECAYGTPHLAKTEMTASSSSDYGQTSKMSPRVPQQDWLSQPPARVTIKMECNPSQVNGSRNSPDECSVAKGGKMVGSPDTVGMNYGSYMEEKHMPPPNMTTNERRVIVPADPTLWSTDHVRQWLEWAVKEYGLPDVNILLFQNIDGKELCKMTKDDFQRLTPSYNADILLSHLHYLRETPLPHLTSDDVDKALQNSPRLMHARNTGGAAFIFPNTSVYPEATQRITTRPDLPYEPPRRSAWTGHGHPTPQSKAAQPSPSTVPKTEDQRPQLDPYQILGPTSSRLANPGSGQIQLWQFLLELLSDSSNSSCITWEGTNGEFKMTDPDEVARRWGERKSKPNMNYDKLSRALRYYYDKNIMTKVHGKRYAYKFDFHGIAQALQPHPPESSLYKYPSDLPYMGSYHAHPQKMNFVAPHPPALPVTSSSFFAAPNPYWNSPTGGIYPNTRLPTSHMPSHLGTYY
Method in brief: as §1

[5] = molecular target: ELF1 (Homo sapiens, UniProt P32519 1-619); conditions: protein: recombinant; tags: N-terminal GST; dsDNA, one strand shown
Chain of ELF1 (P32519 whole entry): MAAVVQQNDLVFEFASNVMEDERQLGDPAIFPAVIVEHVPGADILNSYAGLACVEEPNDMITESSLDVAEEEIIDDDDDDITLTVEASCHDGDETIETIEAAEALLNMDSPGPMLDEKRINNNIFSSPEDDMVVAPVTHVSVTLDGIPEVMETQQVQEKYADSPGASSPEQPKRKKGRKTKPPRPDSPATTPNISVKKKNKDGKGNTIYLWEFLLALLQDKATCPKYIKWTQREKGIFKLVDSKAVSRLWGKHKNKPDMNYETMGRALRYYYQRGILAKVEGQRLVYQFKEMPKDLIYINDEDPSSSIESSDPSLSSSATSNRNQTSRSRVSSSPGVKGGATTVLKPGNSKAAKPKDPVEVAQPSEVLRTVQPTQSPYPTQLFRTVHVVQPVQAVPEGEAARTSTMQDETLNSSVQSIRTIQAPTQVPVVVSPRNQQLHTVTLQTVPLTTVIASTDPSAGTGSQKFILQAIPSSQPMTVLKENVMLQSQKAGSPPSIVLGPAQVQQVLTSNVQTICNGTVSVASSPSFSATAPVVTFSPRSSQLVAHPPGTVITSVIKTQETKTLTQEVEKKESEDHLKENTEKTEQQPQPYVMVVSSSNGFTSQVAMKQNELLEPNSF
Method in brief: as §1

[6] = molecular target: T5, EHF (Homo sapiens, UniProt Q9NZC4 1-300); conditions: protein: recombinant; tags: N-terminal GST; dsDNA, one strand shown
T5 sequence: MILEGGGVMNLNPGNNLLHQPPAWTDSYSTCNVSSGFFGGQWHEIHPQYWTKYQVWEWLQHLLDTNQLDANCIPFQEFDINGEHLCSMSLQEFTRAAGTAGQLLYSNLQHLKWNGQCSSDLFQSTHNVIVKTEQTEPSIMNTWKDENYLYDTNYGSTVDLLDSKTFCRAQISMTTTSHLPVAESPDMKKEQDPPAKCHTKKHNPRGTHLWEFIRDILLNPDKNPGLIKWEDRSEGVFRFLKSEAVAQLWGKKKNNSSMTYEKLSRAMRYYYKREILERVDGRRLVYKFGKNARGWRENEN
Method in brief: as §1

[7] = molecular target: SPI1 (Homo sapiens, UniProt P17947 1-270); conditions: protein: recombinant; tags: N-terminal GST; dsDNA, one strand shown
Method in brief: as §1

[8] = molecular target: SPIB (Homo sapiens, UniProt Q01892 1-262); conditions: protein: recombinant; tags: N-terminal GST; dsDNA, one strand shown
Chain of SPIB (Q01892 whole entry): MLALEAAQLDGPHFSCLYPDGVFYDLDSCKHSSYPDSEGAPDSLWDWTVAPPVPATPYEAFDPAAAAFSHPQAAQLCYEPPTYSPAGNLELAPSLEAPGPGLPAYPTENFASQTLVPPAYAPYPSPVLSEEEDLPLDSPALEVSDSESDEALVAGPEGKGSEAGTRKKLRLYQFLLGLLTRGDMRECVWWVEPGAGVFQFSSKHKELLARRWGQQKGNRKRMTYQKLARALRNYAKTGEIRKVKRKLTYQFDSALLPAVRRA
Method in brief: as §1

[9] = molecular target: T6, ELK3 (Homo sapiens, UniProt P41970 1-407); conditions: protein: recombinant; tags: N-terminal GST; dsDNA, one strand shown
T6 sequence: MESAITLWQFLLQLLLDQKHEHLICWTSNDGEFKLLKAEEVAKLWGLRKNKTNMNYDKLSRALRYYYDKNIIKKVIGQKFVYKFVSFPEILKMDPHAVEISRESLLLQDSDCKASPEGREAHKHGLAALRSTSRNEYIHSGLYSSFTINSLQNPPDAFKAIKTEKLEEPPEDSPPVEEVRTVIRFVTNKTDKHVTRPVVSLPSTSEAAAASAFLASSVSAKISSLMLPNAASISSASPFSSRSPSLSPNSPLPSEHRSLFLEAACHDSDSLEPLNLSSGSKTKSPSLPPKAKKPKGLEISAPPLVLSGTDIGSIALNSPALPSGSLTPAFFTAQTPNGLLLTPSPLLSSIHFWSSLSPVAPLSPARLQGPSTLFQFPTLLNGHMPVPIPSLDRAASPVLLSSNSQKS
Method in brief: as §1

[10] = molecular target: T7, FEV (Homo sapiens, UniProt Q99581 1-238); conditions: protein: recombinant; tags: N-terminal GST; dsDNA, one strand shown
T7 sequence: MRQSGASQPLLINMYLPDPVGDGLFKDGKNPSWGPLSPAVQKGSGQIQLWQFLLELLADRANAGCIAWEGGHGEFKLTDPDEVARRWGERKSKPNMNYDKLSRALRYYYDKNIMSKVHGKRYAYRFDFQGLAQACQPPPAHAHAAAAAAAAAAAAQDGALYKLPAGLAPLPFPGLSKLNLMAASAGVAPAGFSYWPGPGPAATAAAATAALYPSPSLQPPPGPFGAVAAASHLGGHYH
Method in brief: as §1

[11] = molecular target: ETV5 (Homo sapiens, UniProt P41161 1-510); conditions: protein: recombinant; tags: N-terminal GST; dsDNA, one strand shown
Chain of ETV5 (P41161 whole entry): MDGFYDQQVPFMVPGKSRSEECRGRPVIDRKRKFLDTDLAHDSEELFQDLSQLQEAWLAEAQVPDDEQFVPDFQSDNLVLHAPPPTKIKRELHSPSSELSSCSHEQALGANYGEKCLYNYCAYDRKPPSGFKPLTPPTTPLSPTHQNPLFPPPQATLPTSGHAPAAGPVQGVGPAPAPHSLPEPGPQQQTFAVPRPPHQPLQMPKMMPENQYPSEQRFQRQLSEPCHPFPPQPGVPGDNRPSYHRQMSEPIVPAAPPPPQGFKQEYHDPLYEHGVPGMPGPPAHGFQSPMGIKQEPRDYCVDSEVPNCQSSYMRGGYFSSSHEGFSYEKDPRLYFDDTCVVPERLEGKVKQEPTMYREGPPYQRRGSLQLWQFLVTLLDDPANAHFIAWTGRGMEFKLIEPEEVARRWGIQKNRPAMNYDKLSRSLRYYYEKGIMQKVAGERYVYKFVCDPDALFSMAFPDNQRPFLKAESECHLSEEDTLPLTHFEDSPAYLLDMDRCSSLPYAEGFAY
Method in brief: as §1

[12] = molecular target: HSF1 (Homo sapiens, UniProt Q00613 1-529); conditions: protein: recombinant; tags: N-terminal GST; chain copies: 3; dsDNA, one strand shown
Chain of HSF1 (Q00613 whole entry): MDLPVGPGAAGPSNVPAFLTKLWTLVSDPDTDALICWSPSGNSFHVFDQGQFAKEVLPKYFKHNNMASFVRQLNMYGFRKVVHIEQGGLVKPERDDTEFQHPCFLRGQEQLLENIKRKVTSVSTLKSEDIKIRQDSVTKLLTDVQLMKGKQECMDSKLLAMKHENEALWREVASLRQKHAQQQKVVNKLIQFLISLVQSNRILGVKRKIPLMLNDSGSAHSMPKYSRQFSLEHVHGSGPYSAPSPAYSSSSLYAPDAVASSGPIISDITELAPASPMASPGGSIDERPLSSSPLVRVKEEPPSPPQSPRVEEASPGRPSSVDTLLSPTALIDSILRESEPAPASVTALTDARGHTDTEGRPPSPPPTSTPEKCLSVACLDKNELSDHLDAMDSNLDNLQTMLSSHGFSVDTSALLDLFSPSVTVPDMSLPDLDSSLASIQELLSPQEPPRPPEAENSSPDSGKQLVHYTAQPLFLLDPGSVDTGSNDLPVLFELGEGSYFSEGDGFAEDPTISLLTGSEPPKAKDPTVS
Method in brief: as §1

[13] = molecular target: T8, SPIC (Homo sapiens, UniProt Q8N5J4 1-248); conditions: protein: recombinant; tags: N-terminal GST; dsDNA, one strand shown
T8 sequence: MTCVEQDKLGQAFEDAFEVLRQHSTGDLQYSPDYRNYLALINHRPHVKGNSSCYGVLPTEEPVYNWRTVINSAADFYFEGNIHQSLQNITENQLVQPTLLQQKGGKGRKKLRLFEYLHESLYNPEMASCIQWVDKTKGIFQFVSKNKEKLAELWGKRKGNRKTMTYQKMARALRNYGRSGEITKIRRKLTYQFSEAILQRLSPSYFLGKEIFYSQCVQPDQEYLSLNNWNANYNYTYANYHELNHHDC
Method in brief: as §1

[14] = molecular target: ELF4 (Homo sapiens, UniProt Q99607 1-663); conditions: protein: recombinant; tags: N-terminal GST; dsDNA, one strand shown
Chain of ELF4 (Q99607 whole entry): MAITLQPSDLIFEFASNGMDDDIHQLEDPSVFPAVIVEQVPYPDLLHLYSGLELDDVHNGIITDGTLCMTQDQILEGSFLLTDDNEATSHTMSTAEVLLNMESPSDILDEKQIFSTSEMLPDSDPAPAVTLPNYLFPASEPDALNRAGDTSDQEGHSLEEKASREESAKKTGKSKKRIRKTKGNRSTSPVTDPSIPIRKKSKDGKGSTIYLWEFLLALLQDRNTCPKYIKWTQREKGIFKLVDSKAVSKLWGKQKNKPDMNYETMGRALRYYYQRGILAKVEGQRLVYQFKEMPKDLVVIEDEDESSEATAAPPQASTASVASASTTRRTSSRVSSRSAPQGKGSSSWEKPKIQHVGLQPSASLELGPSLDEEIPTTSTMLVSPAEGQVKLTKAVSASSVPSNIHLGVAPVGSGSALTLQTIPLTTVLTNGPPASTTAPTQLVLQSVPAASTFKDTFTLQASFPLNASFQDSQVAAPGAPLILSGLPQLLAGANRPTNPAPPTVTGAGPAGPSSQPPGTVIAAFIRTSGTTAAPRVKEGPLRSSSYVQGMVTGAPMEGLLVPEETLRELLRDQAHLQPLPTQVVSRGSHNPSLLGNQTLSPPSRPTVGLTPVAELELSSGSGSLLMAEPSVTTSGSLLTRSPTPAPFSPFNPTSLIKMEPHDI
Method in brief: as §1

[15] = molecular target: T9, ELK4 (Homo sapiens, UniProt P28324-2 1-405); conditions: protein: recombinant; tags: N-terminal GST; dsDNA, one strand shown
T9 sequence: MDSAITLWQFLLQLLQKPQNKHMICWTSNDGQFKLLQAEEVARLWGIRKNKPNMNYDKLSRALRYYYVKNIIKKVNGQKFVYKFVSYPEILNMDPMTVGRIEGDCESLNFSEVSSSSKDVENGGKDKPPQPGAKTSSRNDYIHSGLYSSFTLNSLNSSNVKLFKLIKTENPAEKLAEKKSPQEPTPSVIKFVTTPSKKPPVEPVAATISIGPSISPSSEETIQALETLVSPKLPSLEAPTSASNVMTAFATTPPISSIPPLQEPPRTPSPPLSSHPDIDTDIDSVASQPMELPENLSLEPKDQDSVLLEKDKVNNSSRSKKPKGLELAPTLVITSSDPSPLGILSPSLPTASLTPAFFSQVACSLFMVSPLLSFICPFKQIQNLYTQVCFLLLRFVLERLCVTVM
Method in brief: as §1

[16] = molecular target: T10, ETV2 (Homo sapiens, UniProt O00321 1-342); conditions: protein: recombinant; tags: N-terminal GST; dsDNA, one strand shown
T10 sequence: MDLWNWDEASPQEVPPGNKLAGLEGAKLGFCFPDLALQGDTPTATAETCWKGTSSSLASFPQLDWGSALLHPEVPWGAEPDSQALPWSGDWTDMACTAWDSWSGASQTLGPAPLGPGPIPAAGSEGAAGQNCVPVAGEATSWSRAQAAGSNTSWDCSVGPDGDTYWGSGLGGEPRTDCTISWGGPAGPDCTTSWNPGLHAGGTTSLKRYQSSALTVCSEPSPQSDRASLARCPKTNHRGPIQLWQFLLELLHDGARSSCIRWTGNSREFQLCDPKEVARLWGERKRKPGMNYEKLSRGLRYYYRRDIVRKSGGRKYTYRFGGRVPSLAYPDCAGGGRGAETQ
Method in brief: as §1

[17] = molecular target: T11, ELF3 (Homo sapiens, UniProt P78545 1-371); conditions: protein: recombinant; tags: N-terminal GST; dsDNA, one strand shown
T11 sequence: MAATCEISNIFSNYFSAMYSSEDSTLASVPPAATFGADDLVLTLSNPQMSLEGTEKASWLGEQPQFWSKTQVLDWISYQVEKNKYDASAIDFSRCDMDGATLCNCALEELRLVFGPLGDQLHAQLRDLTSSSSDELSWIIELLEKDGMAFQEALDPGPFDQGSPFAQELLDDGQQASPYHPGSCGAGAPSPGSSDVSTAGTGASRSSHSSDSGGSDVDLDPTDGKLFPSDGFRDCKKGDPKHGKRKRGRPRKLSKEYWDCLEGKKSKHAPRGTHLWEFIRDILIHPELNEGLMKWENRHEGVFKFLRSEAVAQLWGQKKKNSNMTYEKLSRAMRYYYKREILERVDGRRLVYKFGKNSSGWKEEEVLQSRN
Method in brief: as §1

[18] = molecular target: CRX (Homo sapiens, UniProt O43186 1-299); conditions: protein: recombinant; tags: N-terminal GST; dsDNA, one strand shown
Chain of CRX (O43186 whole entry): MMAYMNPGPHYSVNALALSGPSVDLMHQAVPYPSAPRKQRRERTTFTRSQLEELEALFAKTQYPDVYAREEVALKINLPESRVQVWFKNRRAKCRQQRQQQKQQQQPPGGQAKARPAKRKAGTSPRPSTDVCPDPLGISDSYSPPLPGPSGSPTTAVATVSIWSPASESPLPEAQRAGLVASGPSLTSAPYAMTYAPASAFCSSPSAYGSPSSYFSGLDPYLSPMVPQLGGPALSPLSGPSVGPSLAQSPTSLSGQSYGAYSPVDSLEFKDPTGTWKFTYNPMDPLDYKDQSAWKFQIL
Method in brief: as §1

[19] = molecular target: ETV1 (Homo sapiens, UniProt P50549 1-477); conditions: protein: recombinant; tags: N-terminal GST; dsDNA, one strand shown
Chain of ETV1 (P50549 whole entry): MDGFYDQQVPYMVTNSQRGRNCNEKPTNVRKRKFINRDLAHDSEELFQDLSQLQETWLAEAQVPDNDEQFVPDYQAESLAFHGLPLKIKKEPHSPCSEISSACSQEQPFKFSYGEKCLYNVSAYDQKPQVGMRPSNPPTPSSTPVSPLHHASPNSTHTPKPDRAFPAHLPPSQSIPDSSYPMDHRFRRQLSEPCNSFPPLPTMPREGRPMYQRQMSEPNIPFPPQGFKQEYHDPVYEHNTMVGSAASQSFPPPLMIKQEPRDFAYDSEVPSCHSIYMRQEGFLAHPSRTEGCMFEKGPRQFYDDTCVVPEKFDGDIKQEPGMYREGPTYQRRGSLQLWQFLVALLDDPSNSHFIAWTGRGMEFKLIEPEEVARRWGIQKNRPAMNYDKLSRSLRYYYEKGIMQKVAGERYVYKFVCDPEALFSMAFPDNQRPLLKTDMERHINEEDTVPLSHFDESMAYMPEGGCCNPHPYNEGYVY
Method in brief: as §1

Q: How did the binding signal [1] turn out when ATCTCA was run?
A: 1.17 fold enrichment (6-mer frequency, TF over GST control)

Q: And the binding signal [2]?
A: 1.18 fold enrichment (6-mer frequency, TF over GST control)

Q: What about the binding signal [3] of the same sequence?
A: 1.15 fold enrichment (6-mer frequency, TF over GST control)

Q: What about the binding signal [4] of the same sequence?
A: 1.11 fold enrichment (6-mer frequency, TF over GST control)

Q: What about the binding signal [5] of the same sequence?
A: 1.2 fold enrichment (6-mer frequency, TF over GST control)

Q: What about the binding signal [6] of the same sequence?
A: 1.25 fold enrichment (6-mer frequency, TF over GST control)

Q: What about the binding signal [7] of the same sequence?
A: 1.12 fold enrichment (6-mer frequency, TF over GST control)

Q: And the binding signal [8]?
A: 1.19 fold enrichment (6-mer frequency, TF over GST control)

Q: And the binding signal [9]?
A: 1.18 fold enrichment (6-mer frequency, TF over GST control)

Q: What about the binding signal [10] of the same sequence?
A: 1.16 fold enrichment (6-mer frequency, TF over GST control)

Q: What about the binding signal [11] of the same sequence?
A: 1.18 fold enrichment (6-mer frequency, TF over GST control)

Q: What about the binding signal [12] of the same sequence?
A: 1.19 fold enrichment (6-mer frequency, TF over GST control)

Q: And the binding signal [13]?
A: 1.14 fold enrichment (6-mer frequency, TF over GST control)

Q: What about the binding signal [14] of the same sequence?
A: 1.18 fold enrichment (6-mer frequency, TF over GST control)

Q: And the binding signal [15]?
A: 1.14 fold enrichment (6-mer frequency, TF over GST control)

Q: And the binding signal [16]?
A: 1.23 fold enrichment (6-mer frequency, TF over GST control)

Q: And the binding signal [17]?
A: 1.22 fold enrichment (6-mer frequency, TF over GST control)

Q: And the binding signal [18]?
A: 1.51 fold enrichment (6-mer frequency, TF over GST control)

Q: What about the binding signal [19] of the same sequence?
A: 1.16 fold enrichment (6-mer frequency, TF over GST control)
